Source: PubChem (National Center for Advancing Translational Sciences (NCATS))
Pol beta inh = qHTS Assay for Inhibitors of DNA Polymerase Beta. Potency, µM (titrated, usually from 114 µM), for the others: at the top dose activity change, negative = inhibition, usual class: inhibitors. Pol beta primer extension/strand displacement, fluorescence kinetic. AID 485314, 2010. 340,000 compounds, 1.3% hits; further: on the % scale 0 is the no-effect control and ±100 the full control effect
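Human Pol beta at 10 nM; strand-displacement substrate 50 nM final. Compound exposure 15 min at room temperature before start, reaction 10 min at room temperature.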
L3MBTL1 inh = qHTS Assay for the Inhibitors of L3MBTL1 | Lethal(3)malignant brain tumor-like protein 1 (Homo sapiens), Q9Y468 | Potency, µM (top dose mostly 57.1 µM), for the others: top-dose activity, negative = inhibition, usual class: inhibitors | AID 485360, 2010 | AlphaScreen L3MBTL1–H3K9me1 peptide binding | 230,000 compounds, 0.66% hits; further: on the % scale 0 is the no-effect control and ±100 the full control effect; nearly all actives have a fitted effect of over 60% in size
Target sequence (Q9Y468 whole entry, looked up): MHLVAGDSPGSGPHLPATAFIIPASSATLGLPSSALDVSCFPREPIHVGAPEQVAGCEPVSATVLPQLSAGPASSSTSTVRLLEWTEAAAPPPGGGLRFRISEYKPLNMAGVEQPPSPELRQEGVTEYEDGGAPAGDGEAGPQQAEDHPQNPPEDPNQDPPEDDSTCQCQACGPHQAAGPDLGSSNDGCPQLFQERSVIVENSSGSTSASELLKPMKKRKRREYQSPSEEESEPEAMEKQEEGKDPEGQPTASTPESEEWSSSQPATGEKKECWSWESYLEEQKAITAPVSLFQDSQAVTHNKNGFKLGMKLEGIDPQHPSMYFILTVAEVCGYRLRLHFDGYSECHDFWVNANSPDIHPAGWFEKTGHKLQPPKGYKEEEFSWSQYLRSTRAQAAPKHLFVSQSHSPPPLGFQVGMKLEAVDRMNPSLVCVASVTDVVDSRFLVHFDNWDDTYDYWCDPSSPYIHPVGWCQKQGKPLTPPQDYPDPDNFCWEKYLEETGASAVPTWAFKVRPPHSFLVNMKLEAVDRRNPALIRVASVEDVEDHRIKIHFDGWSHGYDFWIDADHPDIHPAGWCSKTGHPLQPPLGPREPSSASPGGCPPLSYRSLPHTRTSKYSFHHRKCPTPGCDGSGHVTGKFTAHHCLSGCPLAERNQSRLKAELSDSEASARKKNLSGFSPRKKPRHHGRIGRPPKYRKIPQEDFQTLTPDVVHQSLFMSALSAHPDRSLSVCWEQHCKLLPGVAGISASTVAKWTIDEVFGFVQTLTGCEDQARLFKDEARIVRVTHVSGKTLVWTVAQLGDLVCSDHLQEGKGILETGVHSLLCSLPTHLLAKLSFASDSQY
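Displacement of a biotinylated histone H3(1-15) peptide monomethylated at Lys9 (75 nM) from L3MBTL1 (50 nM) was measured by AlphaScreen after a 30 min room-temperature compound incubation; cefsulodin titration served as intraplate control.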
POLK inh = qHTS for Inhibitors of Polymerase Kappa; DNA polymerase kappa (Homo sapiens), Q9UBT6; purified Pol kappa, fluorescent DNA synthesis assay, 10 min; Potency, µM (titrated, usually from 107 µM), for inactives: at the highest dose activity, negative = inhibition, usual class: inhibitors; 400,000 compounds, 0.53% hits; further: on the % scale 0 is the no-effect control and ±100 the full control effect
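Inhibition of 10 nM Pol kappa is measured by a fluorescent read-out at 0 and 10 min following addition of 50 nM substrate (final), with a 15-min room-temperature compound preincubation.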
POLI inh = qHTS for Inhibitors of Polymerase Iota. DNA polymerase iota (Homo sapiens), Q9UNA4. Pol iota fluorescent replication assay, 10 min. Potency, µM (highest dose often 115 µM), inactives show top-dose activity, negative = inhibition, hits mostly inhibitors. 390,000 compounds, 1% hits
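Fluorescent replication assay read twice, at 0 min and 10 min after adding 50 nM (final) substrate. Enzyme (10 nM) and compounds were first incubated 15 min at room temperature; enzyme-free buffer wells were negative controls.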
WRN helicase inh = qHTS for Inhibitors of WRN Helicase; WRN helicase unwinding, fluorescent forked duplex, kinetic; Potency, µM (highest dose often 114 µM), inactives show at the highest dose activity change, negative = inhibition, hits mostly inhibitors; 360,000 compounds, 0.46% hits; further: on the % scale 0 is the no-effect control and ±100 the full control effect; nearly all actives have a fitted effect of over 55% in size
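WRN at 20 nM final preincubated with compound 15 min at room temperature; reaction started with 100 nM fluorophore/quencher forked duplex oligonucleotide and 2 mM ATP final. Unwinding followed kinetically by red fluorescence (ex 525, em 598 nm).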
POLH inh = qHTS for Inhibitors of Polymerase Eta. DNA polymerase eta (Homo sapiens), Q9Y253. recombinant Pol eta, fluorescent DNA replication assay. Potency, µM (doses to about 114 µM), for the others: at the highest dose activity change, negative = inhibition, usual class: inhibitors. 390,000 compounds, 1.2% hits; further: on the % scale 0 is the no-effect control and ±100 the full control effect
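Pol eta (10 nM) was preincubated with compounds for 15 min at room temperature, after which fluorescent replication substrate (50 nM final) was added to start the reaction. Fluorescence was read kinetically at 0 and 10 min.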
The depositor's hits bear a star; ? = inconclusive; / = not tested or not shown; ! = a repeat was not active; [ ] = another dose, or the depositor's remark. This is a sample that favours compounds with a hit; in the whole collection about 2.5% have one here. The call rests on the fitted dose curve; in most records, active means well fitted curve in the direction sought with a large enough effect; inconclusive means small, poorly fitted or top-dose-only effect, or another doubt; inactive means no such curve, though single readings can be large; an effect the other way counts as inactive or inconclusive. Potency means the concentration at half of the fitted maximal effect.

SMILES	Pol beta inh	L3MBTL1 inh	POLK inh	POLI inh	WRN helicase inh	POLH inh
CCCCCCCC/C=C\CCCCCCCC(=O)O	-2.1%	/	?	-8.2%	/	-10.4%
O=C(NCC(=O)N1CCN(c2ccccc2O)CC1)c1ccco1	-22.7%	/	-30.9%	79.4µM*	-19.2%	-19.0%
CC(C)CNC(=O)COC(=O)c1c2c(nc3ccccc13)CCC2	39.8µM*	/	-32.6%	?	-12.8%	?
O=C(Nc1ncc(Cc2ccccc2)s1)C1CCCO1 (stereo not drawn)	2.7%	?	4.0%	-22.9%	5.1%	-10.3%
O=c1cc(O)c(-c2ccccc2Cl)c(Cl)[nH]1	1.0%	/	-9.1%	17.3%	0.2%	10.7%
CCn1nc(CC(=O)Nc2ccc(-n3cnnn3)c(OC)c2)c2ccccc2c1=O	31.6µM*	-0.9%	-20.8%	0.5%	-12.0%	?
CCCCC1=CC2=CC(=O)C(C)(OC(=O)CC)C(=O)C2=CN1c1ccccc1 (stereo not drawn)	?	/	-9.4%	14.8%	-6.5%	-1.5%
O=c1cc(-c2cccc(O)c2)oc2cccc(O)c12	/	/	-8.1%[19.4 µM]	/	/	/
Cc1cccc(-n2c(O)c(C=Nc3ccccc3-c3n[nH]c(=S)[nH]c3=O)c3ccccc3c2=O)n1	-1.4%	-9.4%	-8.5%	7.5%	-2.1%	-10.8%
O=c1cc[nH]c2c1ccc1c(=O)cc[nH]c12	-23.4%	/	?	?	-3.8%[11.6 µM]	28.2µM*
CC(C)(C)c1ccc(OCC(=O)N/N=C/c2ccc(N3CCOCC3)cc2)cc1	-6.9%	-10.2%	-27.3%	36.1%	0.9%	-16.8%
COCCN1C(=O)Cc2c1nc(N)c1c(N)nc(N3CCN(c4ccc(F)cc4)CC3)c(C#N)c21	30.1%	-23.4%	-9.0%	?	-11.3%	-19.8%
COc1cc([N+](=O)[O-])ccc1-c1ccc(/C=C2\C(=O)ON=C2c2ccccc2)o1	/	/	-28.4%	?	-35.3%[11.6 µM]	79.4µM*
O=C(Nc1ccc2c(c1)OCO2)c1cc2nc(C3CC3)cc(C(F)(F)F)n2n1	39.8µM*	?	-18.1%	?	-9.7%[57.1 µM]	?
Cc1nc2nc(C)c(CCC(=O)NCCCN3CCN(c4cccc(Cl)c4)CC3)c(C)n2n1	14.7%	-4.1%	3.4%	31.6µM*!	-9.9%[57.1 µM]	-5.5%
CCCNC(=O)COC(=O)c1c2c(nc3ccccc13)CCC2	50.1µM*	/	?	25.1µM*	-28.3%	50.1µM*
CC(C)N1C(=O)c2ccccc2NC(=O)C1C(=O)NC1CC1 (stereo not drawn)	/	/	/	/	4.0%	/
NC(=O)c1cc[n+](CC2=C(C(=O)O)N3C(=O)[C@@H](NC(=O)[C@H](c4ccccc4)S(=O)(=O)[O-])[C@@H]3SC2)cc1	/	/	4.23µM*	/	/	/
C=CC[C@H]1CC(C)=C[C@H](CC=C)N1C(=O)c1cc(COc2ccccc2SC)on1	-13.1%	/	-7.2%	9.8%	?	-23.3%
Cc1ccc(C)c(NC(=O)CSc2sc3c(O)cc(=O)[nH]c3c2C#N)c1	?	/	?	28.2µM*	-20.8%[57.1 µM]	20µM*
O=C(COC(=O)c1ccc([N+](=O)[O-])o1)NCc1ccccc1	/	?	-24.1%	?	-19.9%	50.1µM*
O=C(CSc1nc2ccccc2[nH]1)NCc1ccco1	4.8%	-7.7%	-6.6%	-9.8%	-7.3%[57.1 µM]	-2.1%
C[C@@H](O)C#Cc1ccc2c(c1)O[C@H](CN(C)C(=O)Nc1ccccc1)[C@@H](C)CN([C@@H](C)CO)S2(=O)=O	/	/	/	/	0.3%	-1.8%
O=C(NC1CCCCCCC1)c1ccc(F)cc1	21.6%	/	-3.9%	35.4%	-3.6%	-13.4%
O=C1NN(c2ccccc2)C(=O)/C1=C\c1ccc2c(c1)OCO2	3.7%	-4.4%	-2.9%	109.6%	?	2.5%
SMILES	Pol beta inh	L3MBTL1 inh	POLK inh	POLI inh	WRN helicase inh	POLH inh
CC(N=Cc1cccc(O)c1O)c1ccccc1 (stereo not drawn)	2.51µM*	/	12.6µM*	8.91µM*	31.6µM*	?
CC(C)Cn1c(N)c(C(=O)COC(=O)c2ccc(O)cc2O)c(=O)n(C)c1=O	/	-9.1%	-1.5%	22.6%	-8.1%	-1.1%
O=C(O)c1ccc(Nc2c3ccccc3nc3ccccc23)cc1	-2.2%	/	-13.9%	111.2%	-9.1%	-10.3%
C=CCN1C(=O)/C(=C2/C(=O)N(CC(=O)O)c3ccccc32)S/C1=N/c1nccs1	-92.0%	7.94µM*	/	/	/	/
COc1ccc(S(=O)(=O)Nc2ccc(O)c3ccccc23)cc1	7.6%	28.2µM*	-6.9%	20µM*	79.4µM*	-16.6%
CCOc1ccc2c(c1)n([O-])c1c([n+]2=O)CCCC1	0.6%	/	-6.4%	77.0%	-27.2%	-0.1%
CCCCC(CC)CN=C(N)NC(N)=NCCCCCCN=C(N)NC(N)=NCC(CC)CCCC (stereo not drawn)	/	8.1%	?	?	89.1µM*	89.1µM*
CC1(C)Cc2c(c(-c3ccco3)[nH]c(=O)c2C#N)CS1	28.2µM*	-15.3%	-31.8%	28.2µM*	-25.4%	?
COC(=O)N/N=C/c1cc(Br)ccc1O	15.8µM*	-8.3%	-8.4%	-6.6%	-1.6%	-14.6%
CCOC(=O)C(=O)Nc1ccc(S(=O)(=O)Nc2nccc(C)n2)cc1	/	/	/	/	-0.7%	?
Cc1cccc(NC(=O)N2CCC3(CC2)Oc2ccccc2C(=O)N3Cc2ccccc2F)c1C	28.8%	/	5.2%	13.7%	/	-16.7%
O=C(c1cc2ncc(Br)cn2n1)N1CCOCC1	6.2%	/	-3.9%	-4.3%	-5.6%	0.6%
CCCCC[C@H](CC(=O)NO)C(=O)N[C@H](C(=O)N1CCC[C@H]1CO)C(C)C	10.1%[57.1 µM]	/	-24.1%[60.1 µM]	6.8%[58.9 µM]	/	-1.0%[57.1 µM]
COC(=O)CCC(=O)OC1(C)C(=O)C=C2C=C(c3ccsc3)OC=C2C1=O (stereo not drawn)	/	/	20µM*	14.1µM*	?	5.01µM*
CC(=O)Nc1ccc(-c2ccc(NC(C)=O)c(O)c2)cc1O	?	-21.8%	?	?	-16.7%[11.6 µM]	35.5µM*
Cc1ccc(S(=O)(=O)c2cnc(SC(C)C(=O)Nc3ccccc3)[nH]c2=O)cc1 (stereo not drawn)	15.5%	/	1.8%	?	/	-9.5%
CC(C)(C)C1CCC(=NNC(=O)C(=O)NCc2cccnc2)CC1 (stereo not drawn)	8.6%	-2.0%	-9.9%	27.4%	-5.8%	-0.3%
CS(=O)(=O)N1CCC(C(=O)NCc2ccco2)CC1	4.2%	?	-7.3%	50.1µM*	-2.7%[11.6 µM]	?
